The first experiment has as its target Fibroblast growth factor 10 (Homo sapiens) (UniProt O15520). The experiment in a line: compounds binding fibroblast growth factor 10 – biochemical, small-molecule microarray, 635 nm fluorescence, primary screen (AID 1102). The note with it: FGF10 binding, fluorescence 635 nm, higher = more signal.
Fibroblast growth factor 10 (Homo sapiens), sequence (O15520 whole entry, looked up): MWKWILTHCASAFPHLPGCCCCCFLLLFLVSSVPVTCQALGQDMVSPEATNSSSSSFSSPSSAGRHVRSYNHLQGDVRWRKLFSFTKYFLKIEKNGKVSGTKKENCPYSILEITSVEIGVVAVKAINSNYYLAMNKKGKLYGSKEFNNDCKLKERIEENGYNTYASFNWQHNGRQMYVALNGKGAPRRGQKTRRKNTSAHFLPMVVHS
Take `COc1cc(C(O)C2C=CC3C(=O)N(c4ccccc4)C(=O)C3N2Nc2ccccc2F)cc(OC)c1OC` (centres undefined): the composite z-score was 1.35.

On to `C=CCN1C(=O)[C@@]2(O[C@@H](CCn3cc([C@H](O)c4ccccc4)nn3)[C@H]([Si](C)(C)c3ccc(OC)cc3)[C@H]2C)c2cc(N3C(=O)c4cccc5cccc3c45)ccc21`, for which the composite z-score was -0.859.

`COC(=O)[C@H](Cc1ccc(O)cc1)N[C@@H](/C=C/C1CC1)[C@H](O)Cc1ccccc1`: the composite z-score came out at 0.357.

Turning to `COc1ccc([Si](C)(C)[C@@H]2[C@@H](CC(=O)N3CCC[C@H]3CO)O[C@]3(C(=O)N(Cc4cccc(N5CCCCC5=O)c4)c4ccccc43)[C@H]2C)cc1`, the composite z-score amounted to 0.32.

In turn, `O=C1C[C@@](C(=O)O)(c2ccc([N+](=O)[O-])cc2)[C@@H](c2ccc(CO)cc2)N1C1CCCCC1` came in with a composite z-score of 0.869.

Molecule `CCOC(=O)c1cn(C[C@H](Cc2ccccc2)NC(=O)N[C@H](CO)CCc2oc(C(C)=O)c(C(=O)OC)c2C(=O)OC)nn1` returned a composite z-score of 1.37.

`NCCCCCCNC(=O)[C@@H]1C[C@@H]2C(=O)N3CCC[C@H]3C(=O)N2[C@@H]1c1cccc(OCCO)c1` returned a composite z-score of 0.752.

`COCCOC(=O)N1C(=O)[C@@]2(c3cc(C#CCCO)ccc31)[C@H](C(N)=O)[C@H]1C(=O)O[C@H](c3ccccc3)[C@H](c3ccccc3)N1[C@@H]2c1ccccc1OCCO` yielded a composite z-score of 0.738.

The next experiment concerns glycogen synthase kinase-3 (GSK3A per assay name; protocol says GSK3B). The experiment in a line: compounds binding glycogen synthase kinase-3 – biochemical, small-molecule microarray, 635 nm fluorescence, GSK3A, primary screen (AID 1103). Also: the record names both GSK3A and GSK3B. As to conditions: fluorescence 635 nm, higher = more signal.
On to `CC(C)(C)N1CC=CC23O[C@@H]4/C=C\CCCOC(=O)C4[C@H]2C(=O)N(CCCO)[C@@H]3C1=O` (some centres undefined), for which the composite z-score was -0.416.

For the molecule `Cc1ccc(S[C@]2(C(=O)NCCCN(C)C)CC(=O)N(C3Cc4ccccc4C3)[C@@H]2c2ccc(CO)cc2I)cc1`, the composite z-score was -0.719.

In the case of `CCOc1cc(C(O)C2C=CC3C(=O)N(c4ccccc4)C(=O)C3N2Nc2ccccc2F)ccc1O` (centres undefined), the composite z-score is -0.186.

The molecule `Cc1ccc(F)cc1S(=O)(=O)N[C@H]1CCN(Cc2ccc(OC(C)C)cc2)C1` gave a composite z-score of 0.0619.

`COC(=O)C(CC#Cc1ccc2c(c1)[C@]1(C(=O)N2)[C@H](c2ccc(OCCO)cc2)N2[C@H](c3ccccc3)[C@H](c3ccccc3)OC(=O)[C@H]2[C@@H]1C(=O)N1CCCCCCC1)C(=O)OC`: the composite z-score was found to be 1.37.

Take `[N-]=[N+]=Nc1ccccc1C[C@]1(C(=O)N2CCOCC2)N=C(c2ccc(OCCCO)cc2)O[C@H]1c1ccccc1N=[N+]=[N-]`: the composite z-score came out at 1.31.

Regarding `O=C(NC1CC1)[C@@H]1c2ccccc2C(=O)N(Cc2ccc(OC(F)(F)F)cc2)[C@H]1c1ccc(CO)cc1`, the composite z-score was -0.589.

`CN(C)CCCC[C@@H]1NC(=O)[C@H]2C[C@@H](C(=O)O)[C@@H](c3ccc(O)cc3)N2C1=O` yielded a composite z-score of 1.44.

In the case of `CO[C@H]1O[C@H](CO)[C@@H](OC(=O)Nc2ccccc2)[C@H](OC(=O)Nc2ccccc2)[C@H]1OC(=O)Nc1ccccc1`, the composite z-score amounted to 1.25.

In the case of `[N-]=[N+]=NCc1ccccc1[C@@H]1OC(c2ccc(OCCCO)cc2)=N[C@]1(Cc1ccccc1N=[N+]=[N-])C(=O)O`, the composite z-score was 1.26.

`CC(C)=CCCC(C)=CC(O)C1C=CC2C(=O)NC(=O)C2N1Nc1ccc(Cl)cc1Cl` (centres undefined): the composite z-score was determined as 0.0742.

Turning to `CC(C)C(=C=CC[C@H](O)c1ccccc1OCCO)C[C@H](O)c1cc(Cl)cc(Cl)c1O`, the composite z-score stood at 0.579.

Regarding `COc1ccc(C(=O)Nc2ccc3c(c2)[C@@]2(O[C@H](CCO)[C@@H]([Si](C)(C)c4ccc(OC)cc4)[C@@H]2C)C(=O)N3Cc2ccccc2)cc1`, the composite z-score amounted to 0.369.

`CC(C)(C)OC(=O)CC[C@@]1(C(=O)NCCN2CCOCC2)N=C(c2ccc(OCCCO)cc2)O[C@@H]1c1ccccc1CN=[N+]=[N-]` came in with a composite z-score of 0.139.

Consider `CC(C)C(CO)N1C(=O)[C@@H]2C3C(=O)OCCC/C=C\[C@H]3OC23C=CCN(Cc2ccccc2)C(=O)[C@@H]13` (some centres undefined), for which the composite z-score is -0.54.

The molecule `COC(=O)C(CC#Cc1ccc2c(c1)[C@]1(C(=O)N2)[C@H](C(=O)N2CCc3cc(OC)c(OC)cc3C2)[C@H]2C(=O)O[C@H](c3ccccc3)[C@H](c3ccccc3)N2[C@@H]1c1ccccc1OCCO)C(=O)OC` showed a composite z-score of 1.34.

The molecule `CC(C)=CCCC=C(C)C(O)C1C=CC2C(=O)N(c3ccccc3)C(=O)C2N1Nc1ccc(C#N)cc1` (centres undefined) gave a composite z-score of 1.3.

With `C=CCC(OC(C)=O)[C@@H]1[C@@H](N(Cc2cccc3ccccc23)C(=O)Cc2ccc(OC)cc2)c2cc(OCCCO)ccc2N1C(=O)Cc1ccc2ccccc2c1` (some centres undefined), the composite z-score was -0.227.

For the molecule `CN1C(=O)C2C=CC(C(O)c3ccc(-c4ccccc4)s3)N(NC(=O)OC(C)(C)C)C2C1=O` (centres undefined), the composite z-score turned out to be 0.484.

`COC(=O)[C@@]1(Cc2ccccc2)N=C(c2ccc(OCCCO)cc2)O[C@H]1c1ccccc1CN=[N+]=[N-]`: the composite z-score came to 0.893.

Molecule `COc1ccc([Si](C)(C)[C@H]2[C@H](CC(=O)N3Cc4ccccc4C[C@H]3CO)O[C@@]3(C(=O)N(C)c4ccccc43)[C@@H]2C)cc1` displayed a composite z-score of 1.29.

In turn, `C=CCC(OC(C)=O)[C@@H]1[C@@H](N(Cc2cc3ccccc3o2)C(=O)c2cccc3ccccc23)c2cc(OCCCO)ccc2N1C(=O)c1ccc2ccccc2n1` (some centres undefined) came in with a composite z-score of 0.0025.

Consider `CCOC(=O)C[C@H]1[C@H](OC(=O)c2ccccc2-c2ccccc2)[C@@H](NC(=O)C2CCCCC2)c2cc(OCCCO)ccc2N1C(=O)c1ccc2ccccc2n1`, for which the composite z-score stood at 0.452.

With `O=C1C2C=CC(C(O)C3CCCCC3)N(n3cnnc3)C2C(=O)N1Cc1ccccc1` (centres undefined), the composite z-score was found to be 1.1.

In turn, `C=CCOC(=O)[C@@H]1[C@H]2C(=O)O[C@H](c3ccccc3)[C@H](c3ccccc3)N2[C@H](c2ccc(OCCOC(=O)[C@H]3C[C@H]4C(=O)N[C@@H](CCCCN(C)C)C(=O)N4[C@H]3c3ccc(O)cc3)cc2)[C@@]12C(=O)Nc1ccc(I)cc12` gave a composite z-score of 1.33.

On to `O=C1C[C@]2(c3ccc([N+](=O)[O-])cc3)C(=O)N(C3CC3)c3cc(CO)ccc3[C@H]2N1C1CCCCC1`, for which the composite z-score amounted to 0.139.

Molecule `CN(C)CCCNC(=O)[C@@]1(Cc2ccccc2I)c2ccccc2C(=O)N(C2CCCCC2)[C@H]1c1ccc(CO)cc1` returned a composite z-score of 1.03.

Consider `C=CCC(OC(C)=O)[C@@H]1[C@@H](N(Cc2cccc3ccccc23)C(=O)c2ccc(-c3ccccc3)cc2)c2cc(OCCCO)ccc2N1C(=O)Cc1ccc2ccccc2c1` (some centres undefined), for which the composite z-score was -0.328.

`COc1cc(C(O)C2C=CC3C(=O)N(c4ccccc4)C(=O)C3N2Nc2ccccc2F)cc(OC)c1OC` (centres undefined) gave a composite z-score of 1.34.

On to `C=CCN1C(=O)[C@@]2(O[C@@H](CCn3cc([C@H](O)c4ccccc4)nn3)[C@H]([Si](C)(C)c3ccc(OC)cc3)[C@H]2C)c2cc(N3C(=O)c4cccc5cccc3c45)ccc21`, for which the composite z-score was -1.37.

In the case of `COC(=O)[C@H](Cc1ccc(O)cc1)N[C@@H](/C=C/C1CC1)[C@H](O)Cc1ccccc1`, the composite z-score was -0.444.

`COc1ccc([Si](C)(C)[C@@H]2[C@@H](CC(=O)N3CCC[C@H]3CO)O[C@]3(C(=O)N(Cc4cccc(N5CCCCC5=O)c4)c4ccccc43)[C@H]2C)cc1` came in with a composite z-score of 0.523.

As for `O=C1C[C@@](C(=O)O)(c2ccc([N+](=O)[O-])cc2)[C@@H](c2ccc(CO)cc2)N1C1CCCCC1`, the composite z-score came to 0.582.

In the case of `CCOC(=O)c1cn(C[C@H](Cc2ccccc2)NC(=O)N[C@H](CO)CCc2oc(C(C)=O)c(C(=O)OC)c2C(=O)OC)nn1`, the composite z-score was 1.28.

The molecule `NCCCCCCNC(=O)[C@@H]1C[C@@H]2C(=O)N3CCC[C@H]3C(=O)N2[C@@H]1c1cccc(OCCO)c1` came in with a composite z-score of 0.851.

For the molecule `COCCOC(=O)N1C(=O)[C@@]2(c3cc(C#CCCO)ccc31)[C@H](C(N)=O)[C@H]1C(=O)O[C@H](c3ccccc3)[C@H](c3ccccc3)N1[C@@H]2c1ccccc1OCCO`, the composite z-score was 1.3.

The values are drawn from PubChem BioAssay.
